The source of these data is PubChem BioAssay (NCI).

Molecules are shown by their SMILES. Compounds without any hit were thinned out: in the full panel of roughly 79,000, 15% have a hit. Calls of active or inactive are those of the source. Cut-off read from the data, not from the text of the source: active = growth inhibition above about 70%; inactive = the rest.

One test can be described thus: NCI Yeast Anticancer Drug Screen. Data for the sgs1 mgt1 strain (AID 161).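 Note: 0% = growth of cultures given vehicle only.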 Particulars: S. cerevisiae sgs1 mgt1 strain, at 50.0 µM, active compounds read high. The method in brief: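 Mutant yeast exposed to compound; growth scored against vehicle-only wells.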
For `CSc1c(C#N)c(N)n2c1C(=O)N(c1ccccc1)C2=S`, the growth inhibition was -26.9% (inactive).
`CN1CCCCC(C#N)(c2ccccc2)CC1` (stereo not drawn): the growth inhibition is 7.85% (inactive).
Consider `Nc1ncc2ncn(C3CCC(CO)O3)c2n1` (stereo not drawn), for which the growth inhibition is -22.2% (inactive).
In the case of `O=C(COc1cccc(C(=O)O)c1)Nc1ccccc1`, the growth inhibition was 12.4% (inactive).
For `CCCc1c(C)nc2scc(-c3ccccc3)n2c1=O`, the growth inhibition is 55.1% (inactive).
On the same count and under the same terms, to `CC(=O)OCCn1cnc2c(NCC=C(C)C)ncnc21` belongs -40% (inactive); to `c1ccc(N2C3Sc4ncccc4C2Sc2ncccc23)cc1`, 16.6% (inactive).
On the same count and under the same terms, next, `COc1nc(NC2OCC(O)C(O)C2O)c(Br)c(=O)n1C` (stereo not drawn): 14.2% (inactive); `CCN(CC(O)COc1ccc2c(c1)[n+]([O-])nc(N)[n+]2[O-])C(C)=O` (stereo not drawn): 40.3% (inactive).
The same measure, in the same setting: to `Oc1c(CNCc2ccccc2)cc(CNCc2ccccc2)c(O)c1CNCc1ccccc1` belongs -4.8% (inactive); to `CCCCCO/C=C/CN1CCOCC1`, 3.1% (inactive).
Take `O=C1C2=C(CCCC2)Nc2cccc3ncn1c23`: the growth inhibition is -56.8% (inactive).
With `CC(=O)Nc1ccc(S(=O)(=O)CCN2C(=O)c3ccccc3C2=O)cc1`, the growth inhibition is 12.3% (inactive).
With `CC(NC(=O)NCCCl)c1cccc2ccccc12` (stereo not drawn), the growth inhibition was -2.4% (inactive).
On the same count and under the same terms, to `Cn1c(Cc2ccccc2)c([N+](=O)[O-])c(=O)n(C)c1=O` belongs -2.1% (inactive); to `CCCCCCCCCCCCCCCCS(=O)(=O)N/N=C(\c1ccc(C(C)C)cc1)N1CCOCC1`, 12.7% (inactive); to `CCOc1cc2c(cc1C(CC)c1ccccc1)OCO2` (stereo not drawn), 9.75% (inactive).
For the compound `CC(=O)N=C1N(/C=C2\C(=O)Oc3ccccc3C2=O)C(=O)/C(=C/c2ccc3c(c2)OCO3)N1C`, the growth inhibition is 5.25% (inactive).
For the compound `CCCCC(=O)c1ccc2ccccc2c1O`, the growth inhibition is 3.9% (inactive).
As for `CCN(CC)c1ccc(N)cc1`, the growth inhibition is 26.1% (inactive).
In the case of `Cc1ccc(S(=O)(=O)OC(c2ccccc2)C(F)(F)F)cc1` (stereo not drawn), the growth inhibition was -7.2% (inactive).
Still for that read-out and setting: to `COC(=O)c1cccc(C(=O)CC(=O)c2ccccc2)c1` belongs 8.1% (inactive).
Still for that read-out and setting: to `C(=C\c1ccco1)/c1ccco1` belongs 12.3% (inactive).

The nature of another test: NCI Yeast Anticancer Drug Screen. Data for the cln2 rad14 strain (AID 165).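 Note: 0% = growth equal to vehicle treated cultures.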 Particulars: S. cerevisiae cln2 rad14 strain, at 50.0 µM, active compounds read high. The method in brief:
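cln2 rad14 yeast strain; compound exposure; growth inhibition read vs vehicle controls.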
In the case of `CN(C)NC(=O)Nc1cccc2ccccc12`, the growth inhibition was -22.4% (inactive).
Same read-out and setting: next, `CCN(CC)CCCC(C)n1c(-c2ccc(OC)cc2)nc2cc(Cl)ccc21` (stereo not drawn): 10.1% (inactive); `CCOC(=O)COc1cc2c(cc1C(C)c1ccc(OCc3ccccc3)c(OC)c1)OCO2` (stereo not drawn): 10.6% (inactive); `CNC(=O)c1ccccc1Sc1ccccc1`: -34.8% (inactive).
`COc1ccc(-c2nnc(-c3ccc(OC)cc3)nn2)cc1`: the growth inhibition was -11.8% (inactive).
Take `O=C1C(CCCS)C(c2ccccc2)=NN1c1ccccc1` (stereo not drawn): the growth inhibition was -12.8% (inactive).
On to `CCOC(=O)C(C)NCc1ccccc1` (stereo not drawn), for which the growth inhibition was -39.6% (inactive).
For `COC(=O)c1c(O)c2c(c3c1OC(C)(C)CC3)OC(C)(C)CC2`, the growth inhibition was -2.55% (inactive).
On to `CC(C)(C)SC1C(O)C(CO)OC1n1ccc(Nc2ccccc2)nc1=O` (stereo not drawn), for which the growth inhibition was -15.8% (inactive).
On the same count and under the same terms, to `C=C1C(=O)O[C@@H]2[C@H]3[C@H](C)C(=O)C=C[C@]3(C)CC[C@@H]12` belongs 13.4% (inactive).
In the case of `COc1cccc(CCNC(=O)Cc2ccccc2CCO)c1`, the growth inhibition is 9.35% (inactive).
For `O=C1CC(O)C2C(=O)c3c(c(Cl)c4ccccc4c3O)C(=O)C2C1` (stereo not drawn), the growth inhibition is 4.75% (inactive).
On to `O=C(O)CNC1CCCC1`, for which the growth inhibition is -1.6% (inactive).
Turning to `Cc1ccc(C(=N)c2ccccc2Cc2cccc3ccccc23)c2ccccc12`, the growth inhibition was -36.9% (inactive).
On the same count and under the same terms, next, `O=C(/C=C\c1ccccc1)Nc1c(Cl)cc(Cl)cc1Cl`: -8.75% (inactive); `COc1ccc(/C=C2\N=C(c3ccc([N+](=O)[O-])cc3)OC2=O)cc1Br`: 23.4% (inactive).
On the same count and under the same terms, next, `CCOC(=O)C(C=C(C)C)(CC)C(=O)OCC`: -4.55% (inactive).
In the case of `CSc1c(C#N)c(N)n2c1C(=O)N(c1ccccc1)C2=S`, the growth inhibition was 20.1% (inactive).
Same read-out and setting: to `CN1CCCCC(C#N)(c2ccccc2)CC1` (stereo not drawn) belongs -2.2% (inactive).
Still for that read-out and setting: next, `Nc1ncc2ncn(C3CCC(CO)O3)c2n1` (stereo not drawn): -4.65% (inactive); `O=C(COc1cccc(C(=O)O)c1)Nc1ccccc1`: -1.4% (inactive); `CCCc1c(C)nc2scc(-c3ccccc3)n2c1=O`: 37.4% (inactive).
The same measure, in the same setting: to `CC(=O)OCCn1cnc2c(NCC=C(C)C)ncnc21` belongs 0.75% (inactive).
Consider `c1ccc(N2C3Sc4ncccc4C2Sc2ncccc23)cc1`, for which the growth inhibition was 6.1% (inactive).
In the case of `COc1nc(NC2OCC(O)C(O)C2O)c(Br)c(=O)n1C` (stereo not drawn), the growth inhibition is 11.8% (inactive).
As for `CCN(CC(O)COc1ccc2c(c1)[n+]([O-])nc(N)[n+]2[O-])C(C)=O` (stereo not drawn), the growth inhibition is 38.9% (inactive).
The same measure, in the same setting: to `Oc1c(CNCc2ccccc2)cc(CNCc2ccccc2)c(O)c1CNCc1ccccc1` belongs 3.2% (inactive).
Same read-out and setting: next, `CCCCCO/C=C/CN1CCOCC1`: -8.5% (inactive); `O=C1C2=C(CCCC2)Nc2cccc3ncn1c23`: -20.4% (inactive); `CC(=O)Nc1ccc(S(=O)(=O)CCN2C(=O)c3ccccc3C2=O)cc1`: -62.5% (inactive).
As for `CC(NC(=O)NCCCl)c1cccc2ccccc12` (stereo not drawn), the growth inhibition was 44.2% (inactive).
Same read-out and setting: to `Cn1c(Cc2ccccc2)c([N+](=O)[O-])c(=O)n(C)c1=O` belongs -8.2% (inactive); to `CCCCCCCCCCCCCCCCS(=O)(=O)N/N=C(\c1ccc(C(C)C)cc1)N1CCOCC1`, 9.3% (inactive).
The same measure, in the same setting: to `CCOc1cc2c(cc1C(CC)c1ccccc1)OCO2` (stereo not drawn) belongs 3% (inactive); to `CC(=O)N=C1N(/C=C2\C(=O)Oc3ccccc3C2=O)C(=O)/C(=C/c2ccc3c(c2)OCO3)N1C`, 9.4% (inactive); to `CCCCC(=O)c1ccc2ccccc2c1O`, -18% (inactive).
Take `CCN(CC)c1ccc(N)cc1`: the growth inhibition is -4.4% (inactive).
Same read-out and setting: to `Cc1ccc(S(=O)(=O)OC(c2ccccc2)C(F)(F)F)cc1` (stereo not drawn) belongs 6.9% (inactive); to `COC(=O)c1cccc(C(=O)CC(=O)c2ccccc2)c1`, 12.3% (inactive); to `C(=C\c1ccco1)/c1ccco1`, 9.85% (inactive).
